# From PubChem BioAssay (Tox21)
# Records with an inconclusive call do not appear. A call without a number means that no potency is given here. Calls of active or inactive are those of the source. The call rests on the fitted dose curve; in most records, active means well fitted cell-killing curve with a large enough effect in the repeat runs; inconclusive means weak or mixed curves, or effect the other way; inactive means flat fitted curve, though single readings scatter.
# Test: cAMP Responsive Elements (CRE) small molecule agonists, cell-based qHTS assay: qHTS cell viability counter screen (AID 2060914); further: nearly all actives have a fitted effect of over 50% in size
# Conditions: CRE-bla HEK293T viability, CellTiter-Glo luminescence, 5 h; series mostly up to 92.4 µM
# In short: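 Luminescence read-out (CellTiter-Glo, 30 min RT) of ATP-based viability in CRE-bla HEK 293T cells, run in the same wells as the β-lactamase reporter assay after 3 h compound treatment at 37 °C.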
row,SMILES,Potency
1,N#Cc1c(-c2ccc(Cl)cc2)[nH]c(C(F)(F)F)c1Br,inactive
2,O=C(O)C(Cl)Cl,inactive
3,NC1CCC(CC2CCC(N)CC2)CC1 (configuration not stated),inactive
4,CO/N=C(/C1=NOCCO1)c1ccccc1Oc1ncnc(Oc2ccccc2Cl)c1F,inactive
5,CC(C)OC(=O)C(O)(c1ccc(Cl)cc1)c1ccc(Cl)cc1,inactive
6,Cc1cc(C)c(C(=O)P(=O)(c2ccccc2)c2ccccc2)c(C)c1,inactive
7,CC(C)NC(=O)N1CC(=O)N(c2cc(Cl)cc(Cl)c2)C1=O,inactive
8,OC[P+](CO)(CO)CO,inactive
9,O=C(c1ccccc1)C(Cl)Cl,inactive
10,C(=NC1CCCCC1)=NC1CCCCC1,inactive
11,CCCC(Cn1cncn1)c1ccc(Cl)cc1Cl (configuration not stated),inactive
12,N[C@@H](Cc1ccc(N(CCCl)CCCl)cc1)C(=O)O,inactive
13,Cc1ccc(-c2c(Cl)nc(C#N)n2S(=O)(=O)N(C)C)cc1,inactive
14,CC1COC(Cn2cncn2)(c2ccc(Oc3ccc(Cl)cc3)cc2Cl)O1 (configuration not stated),inactive
15,CO/C=C(/C(=O)OC)c1ccccc1COc1cccc(C(F)(F)F)n1,inactive
16,O=S(=O)(NS(=O)(=O)C(F)(F)F)C(F)(F)F,inactive
17,CSSC,inactive
